Test [1] is described as follows: inhibitors of TNFa-induced NFkB p65 translocation, primary screen, imaging, HUVEC, MLSMR starter and 10KST1 sets (AID 438;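 active = inhibition above 20% together with a positive visual image hit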;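 note: compound added about 3h40 before a 20 min TNFalpha stimulation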;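 for inhibition: signal is the nuclear over cytoplasmic p65 intensity ratio per well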). Conditions: HUVEC TNFa-induced p65 nuclear translocation; cell count: measured here: nuclei count (cytotoxicity indicator), at 2.08 µM unless noted; inhibition: at 2 µM, stronger effect = higher value unless noted.
A short description of test [2]: reduction of polyQ htt aggregates in cells – imaging, exon1htt(103Q)mCFP cells, high-content imaging, primary screen (AID 483;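 active = visual image review flags a hit and inhibition of aggregation exceeds 20%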;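 note: compound exposure lasted 3 days before fixation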;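 for nuclei count: percent of the per-plate median nuclei count of sample wells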). Conditions: exon1htt(103Q)mCFP cell line, aggregate imaging, at 2 µM; inhibition of aggregation: stronger effect = higher value; nuclei count: measured here: cell count, toxicity.
Test [3] can be described thus: endothelial E-selectin expression blockers – imaging, HUVEC, immunofluorescence, MLSMR starter and 10KST1 sets, primary screen (AID 487;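 active = visually confirmed hit in the image check and inhibition above 20%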;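 for inhibition: signal is fraction of cell area covered by stained E-selectin grains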;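 for nuclei count: 100% = median nuclei count of all wells on the same plate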). Conditions: HUVEC TNFalpha-induced E-selectin immunofluorescence imaging, at 2 µM; inhibition: stronger effect = higher value; nuclei count: measured here: cell number, toxicity.
In test [4] the target is Voltage-gated potassium channel subunit beta-2 (Rattus norvegicus) (UniProt P62483). The test is described as follows: inhibitors of rat Kvbeta2 reductase activity – biochemical, NADPH fluorescence, primary screen (AID 622;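 active = fluorescence slope higher than the sample average by over 3 SD, cut at about -0.22 in these data, passing the limit was not always enough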;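 note: slope of raw intensity against log time taken from 70 to 1610 s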). Conditions: recombinant KvBeta, 4-cyanobenzaldehyde reduction, at 10 µM, stronger effect = higher value.
The target is the same in test [5]. Description: enhancers of rat Kvbeta2 NADPH turnover – biochemical, NADPH fluorescence, primary screen (AID 623).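 Note: fluorescence intensity change per second fitted from 20 to 320 s.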 Conditions: Recombinant KvBeta, NADPH fluorescence decrease slope, 10 min; at 10 µM; stronger effect = lower value.
For test [6], the target named is Alpha-2C adrenergic receptor (Homo sapiens) (UniProt P18825). The test is described as follows: compounds altering alpha2C-coupled GIRK flux – cell-based, HEK293 alpha2C/GIRK1/2, thallium flux, primary screen (AID 624;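 active = fluorescence slope after compound addition differing from the mean of all screened samples at 99.7% confidence, in either direction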;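 note: slope of fluorescence ratio to pre-addition baseline per second over 15 to 24 s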). Conditions: thallium flux BTC fluorescence, at 10 µM, actives lie on both sides.
Test [7] in a line: blockers of RIG-like receptor reporter activation – cell-based, Sendai virus stimulus, luciferase, 10K MLSCN set, TLR/RLR signaling modifier project, primary screen (AID 602276;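 active = inhibition at or above 50% at 10 µM; inactive = inhibition below 50%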;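 note: firefly luciferase from ISG56 promoter only with Renilla not read in this screen; 0% = Sendai virus plus DMSO and 100% = medium plus DMSO without virus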). The settings on record: HEK293 RL24 IRF3 luciferase reporter, at 10 µM, stronger effect = higher value. Background: Reporter assays use an easily measured gene product as a stand-in for the process of interest.
Test [8] can be described thus: TLR3 IRF3 reporter activation blockers – cell-based, poly I:C stimulus, luciferase, 10K MLSCN set, primary screen (AID 602277;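 active = inhibition of the reporter signal at or above 50%; inactive = inhibition below 50%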). Conditions: HEK293-TLR3 RL24 IRF3 luciferase reporter, at 10 µM, stronger effect = higher value.

Data on 13 molecules can be found in PubChem BioAssay.

By inhibition is commonly meant the drop in the measured response relative to a control, in per cent.

Molecules are shown by their SMILES. Activity calls are given as the source filed them.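 Rule for the calls, unless noted: active = NADPH fluorescence slope more negative than the mean of all samples by about 3 SD, 99.7% confidence; inactive = the rest.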

Voltage-gated potassium channel subunit beta-2 (Rattus norvegicus), sequence (P62483 whole entry, looked up): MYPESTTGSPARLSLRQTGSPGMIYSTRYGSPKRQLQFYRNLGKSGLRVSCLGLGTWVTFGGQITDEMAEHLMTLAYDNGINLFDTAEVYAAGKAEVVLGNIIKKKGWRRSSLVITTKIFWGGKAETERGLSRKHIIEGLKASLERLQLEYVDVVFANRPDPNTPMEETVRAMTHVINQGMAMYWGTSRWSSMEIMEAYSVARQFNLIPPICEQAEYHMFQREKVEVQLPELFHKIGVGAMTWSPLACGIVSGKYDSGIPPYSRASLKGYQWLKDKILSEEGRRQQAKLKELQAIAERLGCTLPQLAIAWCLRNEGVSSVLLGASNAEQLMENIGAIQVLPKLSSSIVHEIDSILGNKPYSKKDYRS
Alpha-2C adrenergic receptor (Homo sapiens), sequence (P18825 whole entry, looked up): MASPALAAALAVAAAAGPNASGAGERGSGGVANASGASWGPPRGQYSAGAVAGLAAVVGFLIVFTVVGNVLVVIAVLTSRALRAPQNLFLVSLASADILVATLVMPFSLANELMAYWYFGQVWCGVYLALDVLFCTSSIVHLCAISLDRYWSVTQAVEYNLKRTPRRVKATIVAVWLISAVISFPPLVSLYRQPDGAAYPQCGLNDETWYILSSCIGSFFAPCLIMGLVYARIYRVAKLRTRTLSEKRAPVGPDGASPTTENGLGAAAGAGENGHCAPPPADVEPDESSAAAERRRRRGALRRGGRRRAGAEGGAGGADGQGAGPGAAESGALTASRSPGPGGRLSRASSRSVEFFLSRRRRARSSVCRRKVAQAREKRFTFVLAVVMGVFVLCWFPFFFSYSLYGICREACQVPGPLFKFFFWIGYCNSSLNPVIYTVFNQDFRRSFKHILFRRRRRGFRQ

As for `Cc1ccc(CC2C(=O)N(C)C(=O)N(C)C2=O)s1`, the cell count in test [1] stood at 451. Also, the inhibition in test [1] is 2.6% (inactive); in test [3] it was 40.2% (inactive); in test [7], 1.08% (inactive); in test [8], 25% (inactive). For the same molecule, the inhibition of aggregation in test [2] was 2% (inactive). Besides, the nuclei count in test [2] was 109%; in test [3], 101%. Further, in test [4], the fluorescence slope is -0.471 (inactive). For the same molecule, in test [5], the NADPH fluorescence slope is -4.3e-05 (inactive). The slope in test [6] is 0.00411 (inactive).
Molecule `CCC(=NCCCN1CCOCC1)c1c(O)n(Cc2ccccc2)c(=O)[nH]c1=O` registered a cell count in test [1] of 481. The inhibition is 0.8% (inactive) in test [1], -36.6% (inactive) in test [3], -4.98% (inactive) in test [7] and 1.2% (inactive) in test [8]. Besides, the inhibition of aggregation in test [2] is 8.2% (inactive). In addition, the results for the nuclei count in test [2] and in test [3] were 101% and 167%, respectively. Moreover, in test [4], the fluorescence slope is -0.629 (inactive). In addition, the NADPH fluorescence slope in test [5] is -2.2e-05 (inactive). In addition, the slope in test [6] is 0.00745 (inactive).
`O=C(NC1(C(F)(F)F)Oc2ccc(Cl)cc2O1)N1CCC2(CC1)OCCO2` (stereo not drawn) had a cell count in test [1] of 676. In addition, the inhibition in test [1] was -22.3% (inactive); in test [3], -97.5% (inactive); in test [7], 8.96% (inactive); in test [8], 38.5% (inactive). In test [2], the inhibition of aggregation was -18.5% (inactive). Further, the nuclei count in test [2] was 114%; in test [3], 108%. Besides, in test [4], the fluorescence slope was -0.513 (inactive). In addition, the NADPH fluorescence slope in test [5] is -9.9e-05 (inactive). Moreover, the slope in test [6] is 0.00493 (inactive).
`CCOc1ccc(C2SCC(=O)Nc3c2c(=O)[nH]n3C2CCCCCC2)cc1` (stereo not drawn): the cell count in test [1] was determined as 286. In addition, the inhibition in test [1] is 23.8% (inactive); in test [3] it was -14.2% (inactive); in test [7] it was -12.2% (inactive); in test [8], 98.8% (active). Besides, the inhibition of aggregation in test [2] is 7.5% (inactive). Further, the nuclei count was determined as 88.4% in test [2] and 102% in test [3]. In test [4], the fluorescence slope is -0.408 (inactive). Further, the NADPH fluorescence slope in test [5] was -2.7e-05 (inactive). In test [6], the slope is 0.00778 (inactive).
Turning to `CN1C(=O)C(Cc2cccc3ccccc23)C(=O)N(C)C1=O`, the cell count in test [1] stood at 393. Also, the inhibition in test [1] is 6.3% (inactive); in test [3], -57.4% (inactive); in test [7] it was 2.57% (inactive); in test [8], 32.2% (inactive). The inhibition of aggregation in test [2] is -7.2% (inactive). The nuclei count in test [2] was 108%; in test [3], 125%. The fluorescence slope in test [4] was -0.47 (inactive). The NADPH fluorescence slope in test [5] was -4.8e-05 (inactive). The slope in test [6] was 0.00658 (inactive).
In test [1], `CN(C)CCc1nc2ccccc2c(=O)n1-c1ccccc1` registered a cell count of 241. Moreover, the inhibition in test [1] was -2.3% (inactive); in test [3], -21% (inactive); in test [7] it was -20.1% (inactive); in test [8], -35% (inactive). The inhibition of aggregation in test [2] was 16.8% (inactive). For the same molecule, the nuclei count in test [2] was 96.8%; in test [3] it was 124%. Besides, the fluorescence slope in test [4] was -0.495 (inactive). For the same molecule, the NADPH fluorescence slope in test [5] was -5e-05 (inactive). Further, the slope in test [6] was 0.00675 (inactive).
Regarding `CCOc1cc2[nH]c(=S)n(CCCC(=O)N3CCC4(CC3)OCCO4)c(=O)c2cc1OCC`, the cell count in test [1] came out at 429. The inhibition in test [1] was 9.4% (inactive); in test [3], -41.4% (inactive); in test [7] it was -5.57% (inactive); in test [8] it was 17.4% (inactive). Besides, the inhibition of aggregation in test [2] was -0.4% (inactive). Moreover, the nuclei count in test [2] was 95.6%; in test [3] it was 107%. The fluorescence slope in test [4] is -0.464 (inactive). Also, the NADPH fluorescence slope in test [5] is 7.5e-06 (inactive). Moreover, in test [6], the slope was 0.00495 (inactive).
Regarding `COc1ccccc1/C=C1/C(=N/O)C2CCN1CC2`, the cell count in test [1] came to 548. Moreover, the inhibition in test [1] was -15% (inactive); in test [3], 42.2% (inactive); in test [7] it was 9.04% (inactive); in test [8], 36.5% (inactive). Also, the inhibition of aggregation in test [2] was -6.2% (inactive). The results for the nuclei count in test [2] and in test [3] were 76.9% and 105%, respectively. Moreover, the fluorescence slope in test [4] was -0.467 (inactive). The NADPH fluorescence slope in test [5] is -1.3e-05 (inactive). The slope in test [6] is 0.00314 (inactive).
Consider `CCN1CCN(Cc2cc(Br)cc(OC)c2O)CC1`, for which the cell count in test [1] is 579. Also, the inhibition in test [1] is 3.6% (inactive); in test [3], -82.5% (inactive); in test [7], -7.48% (inactive); in test [8], 5.42% (inactive). Further, in test [2], the inhibition of aggregation was 20.4% (inactive). In addition, the nuclei count in test [2] came to 99.4%; in test [3], 123%. Also, the fluorescence slope in test [4] is -0.441 (inactive). The NADPH fluorescence slope in test [5] was -4e-05 (inactive). Moreover, the slope in test [6] was 0.00663 (inactive).
As to `CCc1ccc(OCCCN=C(C)c2c(O)n(C)c(=O)n(C)c2=O)cc1`, in test [1], the cell count worked out at 627. Also, the inhibition in test [1] is 0.2% (inactive); in test [3], 23.8% (inactive); in test [7], 11.6% (inactive); in test [8], 14.8% (inactive). The inhibition of aggregation in test [2] was -0.8% (inactive). Moreover, the figures for the nuclei count in test [2] and in test [3] were 84.3% and 95.1%, respectively. In test [4], the fluorescence slope is -0.385 (inactive). In test [5], the NADPH fluorescence slope is 2.2e-06 (inactive). Further, in test [6], the slope was 0.00351 (inactive).
For the molecule `N#Cc1ccccc1Cn1cc(C(=O)C2CC2)c2ccccc21`, the cell count in test [1] was 390. In addition, the inhibition in test [1] was -2.2% (inactive); in test [3], -50.9% (inactive); in test [7] it was 2.45% (inactive); in test [8], 19.3% (inactive). Also, the inhibition of aggregation in test [2] was -0.9% (inactive). The nuclei count in test [2] is 101%; in test [3], 107%. The fluorescence slope in test [4] is -0.447 (inactive). Moreover, in test [5], the NADPH fluorescence slope was -7.2e-05 (inactive). Besides, in test [6], the slope was 0.00467 (inactive).
With `Cc1ccc(C)c(NC2=NCCCS2)c1`, the cell count in test [1] came to 304. Moreover, the inhibition is 9.3% (inactive) in test [1], -82.5% (inactive) in test [3], 17.2% (inactive) in test [7] and 22% (inactive) in test [8]. The inhibition of aggregation in test [2] was 15.3% (inactive). In addition, the results for the nuclei count in test [2] and in test [3] were 92.5% and 91%, respectively. Further, the fluorescence slope in test [4] was -0.566 (inactive). In test [5], the NADPH fluorescence slope was 9.6e-06 (inactive). Besides, the slope in test [6] was 0.00513 (inactive).
In turn, `O=C(NCc1ccccn1)c1ccccc1Cl` registered a cell count in test [1] of 627. Also, the inhibition in test [1] is -0.6% (inactive); in test [3], -26.1% (inactive); in test [7], 10.8% (inactive); in test [8], 10.8% (inactive). Further, the inhibition of aggregation in test [2] was 2.9% (inactive). Moreover, the nuclei count came out at 111% in test [2] and 92.5% in test [3]. In addition, the fluorescence slope in test [4] is -0.532 (inactive). Besides, in test [5], the NADPH fluorescence slope is -5.9e-05 (inactive). The slope in test [6] is 0.00536 (inactive).
